High-throughput results from PubChem.
This is a sample that favours compounds with a hit; in the whole collection about 2.9% have one here.
SNCA expr inh = Primary qHTS assay for inhibitors of alpha-synuclein gene (SNCA) expression; HEK-293 SNCA-luciferase knock-in, luminescence, 24 h; Potency, µM (top dose mostly 57.2 µM), for the others: top-dose activity change, negative = inhibition, actives largely listed as inhibitors; 140,000 compounds, 0.17% hits; AID 1671194, 2021;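 further: potency means the concentration at half of the fitted maximal effect; plate controls were DMSO cells for no effect and cell-free wells for full effect; nearly all actives have a fitted effect of over 45% in size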
KDM5B inh = Primary screen for KDM5B Histone Demethylases FDH-coupled qHTS | Lysine-specific demethylase 5B (Homo sapiens), Q9UGL1 | KDM5B demethylase, FDH-coupled NADH fluorescence (FDH is formaldehyde dehydrogenase) | Potency, µM (titrated, usually from 57.7 µM), most hits filed as inhibitors | 220,000 compounds, 2.6% hits | AID 1347165, 2019; further: potency means the concentration at half of the fitted maximal effect; 0% is about no effect; nearly all actives have a fitted effect of over 70% in size
Target sequence (Q9UGL1 whole entry, looked up): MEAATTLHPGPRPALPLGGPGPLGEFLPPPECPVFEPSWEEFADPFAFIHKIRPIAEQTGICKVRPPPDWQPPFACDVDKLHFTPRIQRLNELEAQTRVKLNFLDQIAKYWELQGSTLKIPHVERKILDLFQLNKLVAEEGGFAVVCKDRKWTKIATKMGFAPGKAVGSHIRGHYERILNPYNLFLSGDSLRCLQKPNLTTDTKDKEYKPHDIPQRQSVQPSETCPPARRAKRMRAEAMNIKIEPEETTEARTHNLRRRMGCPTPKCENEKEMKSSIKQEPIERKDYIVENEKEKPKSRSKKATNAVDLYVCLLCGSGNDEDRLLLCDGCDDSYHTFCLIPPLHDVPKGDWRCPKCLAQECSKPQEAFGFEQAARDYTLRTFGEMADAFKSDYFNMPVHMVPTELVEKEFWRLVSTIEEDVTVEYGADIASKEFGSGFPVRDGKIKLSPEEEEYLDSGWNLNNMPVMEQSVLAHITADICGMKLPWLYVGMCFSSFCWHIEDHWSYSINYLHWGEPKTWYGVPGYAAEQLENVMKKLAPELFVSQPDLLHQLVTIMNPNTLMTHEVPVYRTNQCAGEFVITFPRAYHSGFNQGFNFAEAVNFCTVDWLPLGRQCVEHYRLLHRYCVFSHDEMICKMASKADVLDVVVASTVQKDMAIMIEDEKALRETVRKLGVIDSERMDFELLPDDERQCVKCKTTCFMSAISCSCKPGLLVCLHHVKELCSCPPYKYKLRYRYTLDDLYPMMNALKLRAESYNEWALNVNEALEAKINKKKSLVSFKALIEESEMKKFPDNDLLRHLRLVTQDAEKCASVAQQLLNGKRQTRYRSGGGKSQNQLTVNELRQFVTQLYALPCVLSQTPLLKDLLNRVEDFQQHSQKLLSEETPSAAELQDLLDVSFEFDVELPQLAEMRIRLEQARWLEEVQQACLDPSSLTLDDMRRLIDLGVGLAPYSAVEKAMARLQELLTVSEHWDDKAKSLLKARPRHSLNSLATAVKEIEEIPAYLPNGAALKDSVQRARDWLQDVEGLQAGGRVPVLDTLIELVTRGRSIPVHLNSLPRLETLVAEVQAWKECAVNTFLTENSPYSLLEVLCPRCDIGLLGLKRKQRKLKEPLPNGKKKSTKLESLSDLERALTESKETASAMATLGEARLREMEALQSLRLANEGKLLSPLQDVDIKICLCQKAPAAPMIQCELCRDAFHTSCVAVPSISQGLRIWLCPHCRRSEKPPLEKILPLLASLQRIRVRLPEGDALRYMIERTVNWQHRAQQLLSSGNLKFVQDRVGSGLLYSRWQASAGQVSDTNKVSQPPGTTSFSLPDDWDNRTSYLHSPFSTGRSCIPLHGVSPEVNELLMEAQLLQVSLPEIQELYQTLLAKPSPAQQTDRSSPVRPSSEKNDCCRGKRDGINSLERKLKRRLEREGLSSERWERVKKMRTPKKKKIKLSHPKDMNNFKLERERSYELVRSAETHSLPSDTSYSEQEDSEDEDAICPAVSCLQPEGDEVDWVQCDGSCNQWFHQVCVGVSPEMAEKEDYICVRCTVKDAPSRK
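Inhibition is measured as reduced NADH fluorescence generation from FDH coupling to formaldehyde release. Truncated KDM5BΔAP at 200 nM final acts on H3K4me3 peptide (12.5 µM in substrate mix) in pH 7.5 HEPES buffer with Tween-20, 30 min, room temperature.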
IP6K1 inhibitor = Primary qHTS assay for small molecule inhibitors of Inositol hexaphosphate kinase 1 (IP6K1). Inositol hexakisphosphate kinase 1 (Homo sapiens), Q92551. IP6K1 kinase, ADP-Glo luminescence, 2 h; hits give low values. activity change, % (series mostly up to about 58 µM). 140,000 compounds, 0.81% hits. AID 1645851, 2021; in the data active means activity change below about -25%; further: on the % scale 0 is the no-effect control and ±100 the full control effect
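ADP-Glo luminescence measures ADP made by human IP6K1 during a 2 h RT reaction with ATP/IP6 (mix at 1.3 mM/130 uM); top library doses 57.5 and 19.1 uM final.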
SNCA viab count = GF-AFC viability counterscreen for inhibitors of alpha-synuclein gene (SNCA) expression; HEK-293-SNCA-luc viability, GF-AFC fluorescence, 24 h; Potency, µM (doses to about 57.1 µM), without a hit: top-dose activity change, negative = cytotoxicity, actives largely listed as cytotoxic; 150,000 compounds, 0.12% hits; AID 1671193, 2021;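 further: potency means the concentration at half of the fitted maximal effect; 0% = DMSO-treated cells and -100% = medium-only wells without cells; nearly all actives have a fitted effect of over 30% in size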
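Cytotoxicity counterscreen: after 24 h compound treatment of genome-edited SNCA-luciferase HEK-293 cells, live-cell protease substrate GF-AFC read by fluorescence after 30 min; activity scaled between DMSO (0%) and medium-only (-100%), curves Hill-fitted.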
Numbers without * were called inactive; i = inactive; ? = inconclusive; . = not tested or not shown; [ ] = dose if it differs, or a comment. Unless noted, the call rests on the fitted dose curve; in most records, active means well fitted curve in the direction sought with a large enough effect; inconclusive means small, poorly fitted or top-dose-only effect, or another doubt; inactive means no such curve, though single readings can be large; an effect the other way counts as inactive or inconclusive.

SMILES	SNCA expr inh	KDM5B inh	IP6K1 inhibitor	SNCA viab count
Cc1ccc(C(=O)N[C@@H]2C=C(C(=O)NCC(N)=O)C[C@@H](O)[C@@H]2O)cc1	-1%[87.6 µM]	?	-5	4%[87.6 µM]
O=C(NCCc1ccc(Cl)cc1)c1nc(-c2ccc(Cl)cc2Cl)c2ccccn12	-14%	79µM*	-22	-1%
Cc1noc(C)c1C(=O)N[C@@H]1CN(c2ncccn2)C[C@H]1CN(C)C	-11%	32µM*	14	-8%
COc1ccc(-c2cnc3[nH]cc(CC(=O)N4CCC(OC)CC4)c3c2)cc1	10%[87.6 µM]	35µM*	-2	-22%[87.6 µM]
N#Cc1cccc(-c2cn3c(n2)N(C(=O)c2ccccc2F)CCC3)c1	4%	20µM*	5	-7%
Cc1cccc(N2CCN(C(=O)c3ccc4nc(N5CCC(C)CC5)sc4c3)CC2)c1C	199%	i	-4	4%
Cc1ccc(C2Cn3nnc(-c4noc(-c5ccc(C)s5)n4)c3CO2)cc1 (centres undefined)	-1%	13µM*	-15	5%
Cc1ccccc1CN1CCc2nc(C(=O)NCCOc3ccccc3)oc2CC1	-17%[87.6 µM]	32µM*	1	2%[87.6 µM]
CCCc1noc(-c2nc(-c3ccc(OC)c(OC)c3)no2)n1	38%	i	14	-2%
Cc1nc2cc(NC(C)C(=O)Nc3c(F)cccc3F)ccc2o1 (centres undefined)	.	i	.	.
Cc1ccccc1C(=O)N1CCCC2(C1)Nc1cccnc1NC2=NC1CCCC1 (centres undefined)	1%	16µM*	10	-19%
CC(C)C1CN(C(=O)c2n[nH]c3c2CCC3)CCC(=O)N1CC1CC1 (centres undefined)	-7%	i	10	-1%
O=C(Cc1cccs1)N1CCCN(CCc2ccccc2)c2ccccc21	-11%	22µM*	-4	2%
C=CCNC(=O)c1ccc(N2CC3CC(C2)[C@H]2CCCC(=O)N2C3)nc1 (some centres undefined)	0%	25µM*	12	?
O=C(c1ccccc1)N1CCC2(C1)C(=O)Nc1ccccc12 (centres undefined)	16%[87.6 µM]	i	-7	2%[87.6 µM]
Cc1ccc(C)c([S+](=O)([O-])c2nnn3c2nc(NCc2ccncc2)c2ccccc23)c1	-6%	89µM*	3	-20%
Cn1c2c(c3ccccc31)CN(C(=O)Nc1ccccc1F)CC2	48%	22µM*	-10	-2%
CCn1cncc1CNC(=O)c1cccc(CCC(C)(C)O)c1	30%	i	2	-4%
CN(C)c1ncc2c(n1)C(C)(C(=O)NCc1ccc3c(c1)OCO3)CCC2 (centres undefined)	-26%[87.6 µM]	32µM*	-3	3%[87.6 µM]
Cc1ccc(-c2noc(-c3ccc(N4CCCCC4)c([N+](=O)[O-])c3)n2)cc1	-4%	i	-4	-6%
CCOCCCNC(=O)N1CCC(Cc2nc(-c3ccncc3)n[nH]2)CC1	-25%	32µM*	-9	0%
CCCn1nccc1C(=O)NCc1cccnc1Oc1ccc(C)nc1	-3%	32µM*	-14	0%
COC(=O)CNC(=O)c1nc(-c2c(C)cccc2C)c2ccccn12	-6%	28µM*	18	3%
Cc1ccc(S(=O)(=O)N2CCC3(CC2)OCCO3)s1	.	i	.	.
COCC(=O)N[C@H]1CCN(C(=O)COC)[C@H](C(=O)N[C@H](Cc2c[nH]c3ccccc23)C(=O)OC)C1	1%	22µM*	-5	14%
SMILES	SNCA expr inh	KDM5B inh	IP6K1 inhibitor	SNCA viab count
COc1ccc(-c2ccc3c(c2)C(=O)N2CCN(C(=O)CC(C)(C)C)C[C@@H]2C(=O)N3)cc1	-10%[87.6 µM]	28µM*	7	-1%[87.6 µM]
COc1cc(C(=O)OCC2C(COC(=O)c3cc(OC)c(OC)c(OC)c3)C2(Cl)Cl)cc(OC)c1OC (centres undefined)	.	i	.	.
O=C(c1ccsc1)N1CCCC2(C1)Nc1cccnc1NC2=NCc1ccccc1 (centres undefined)	22%	28µM*	0	-1%
COc1cc(NC(=O)Cn2nc3c(cc2=O)CN(C(C)=O)CC3)cc(OC)c1	8%	i	0	9%
O=C(NCc1ccccc1)NCC1CCCN(Cc2ccccn2)C1 (centres undefined)	9%	i	1	6%
CCc1ccc(C2=NN(C(=O)c3ccco3)C(c3ccc4nccnc4c3)C2)cc1 (centres undefined)	.	i	.	.
